NadD block = inhibitors of S. aureus NadD, primary screen, biochemical, colorimetric, uHTS | Nicotinate-nucleotide adenylyltransferase NadD (Staphylococcus aureus N315) | purified NadD enzyme, colorimetric absorbance read-out | inhibition, % at 20 µM | hit rate 0.78% among 360,000 | AID 602399, 2012; in the data active = inhibition above about 26%
SKN-1 inh = suppressors of acrylamide-induced Pgst-4::GFP reporter in worms, primary screen, SKN-1 inhibitor project, whole organism, uHTS, GFP/RFP fluorescence ratio, strain VP596; C. elegans VP596 Pgst-4::GFP/RFP ratio, 24 h; inhibition, % at 21.8 µM; hit rate 0.49% among 360,000; AID 624304, 2012;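 active = interference check ratio from 0.5 to 1.5 plus GFP to RFP signal ratio inhibition reaching or exceeding a fixed threshold, cut at about 30% in these data, passing the limit was not always enough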
NR3A LBD binder = binders of NR3A ligand-binding domain, primary screen, biophysical, differential scanning fluorimetry, uHTS. Glutamate receptor ionotropic, NMDA 3A (GRIN3A) ligand-binding domain. NR3A LBD differential scanning fluorimetry, Tm shift; 0% = protein alone, 100% = glycine-bound protein. Tm shift relative to glycine control, % at 25 µM. hit rate 2.5% among 340,000. AID 1259313, 2017;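 active = melting temperature shift of at least 10% of the positive control shift, at one fixed dose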
Vif inh = HIV Vif self-association inhibitors, primary screen, imaging, HEK293T, single point | HEK293T cells, Vif self-association by quenched fluorescence, 24 h | inhibition, % at 7.49 µM | hit rate 0.35% among 340,000; in the data active = inhibition above about 50%, passing the limit was not always enough; inconclusive = no clear call, values can overlap the other calls; inactive = below about 31%
SMARCA2 act = SMARCA2 (BRM) function activators, primary screen, cell-based, luminescence, high throughput; MG213 cells, MMTV-luciferase reporter, dexamethasone, overnight; activation, % at 9.1 µM; hit rate 1% among 370,000; AID 652017, 2013; in the data active = activation above about 7.8%;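 note: 0% = vehicle wells and 100% = reference activator wells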
esBAF inh = Bmi1 luciferase reporter increase in mESCs, primary screen, esBAF inhibitor project, mouse ES cells, Bmi1 luciferase knock-in, single point; hit rate 2% among 350,000; AID 602393, 2012; 24 h; 100% = twice the neutral-well signal; reporter increase, % at 12.5 µM; in the data active = activation above about 40%; inconclusive = no clear call, values can overlap the other calls;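 note: 0% = median of the plate's neutral control wells and 100% = double that signal; a rise in the Bmi1 reporter signal indicates esBAF inhibition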
Active calls of the source: *; u = inconclusive; x = not tested or not shown. Rows were chosen to be rich in hits. Some 5.2% of all compounds tested hit in one or more screens of this group.

SMILES	NadD block	SKN-1 inh	NR3A LBD binder	Vif inh	SMARCA2 act	esBAF inh
Cc1c(OCc2ccc(C(=O)O)o2)ccc2c3c(c(=O)oc12)CCC3	-6	9	0	-7	0	-2
CCCNC(=O)Nc1ccc2c(c1)OC[C@@H](C)N(Cc1cccnc1)C[C@H](C)[C@@H](OC)CN(C)C2=O	x	x	x	x	x	-5
Nc1ccc(-c2nc3ccc([N+](=O)[O-])cc3[nH]2)cc1	2	-7	25*	x	5	x
O=C(Nc1ccc(C(=O)N2CCCC2)cc1)c1ccccc1Br	-4	-17	-1	-1	-3	x
OC[C@@H]1[C@@H](c2ccc(Cl)cc2)C(c2ccccc2)=NN1c1ccccc1	2	15	24*	-3	-3	5
CN(C)CCCNC(=O)C[C@@H]1C=C[C@@H](NC(=O)c2ccccc2F)[C@H](CO)O1	x	x	x	x	x	0
COc1cc2oc(=O)cc(-c3cccc(-c4ccc(C(F)(F)F)cc4)c3)c2c(OC)c1OC	0	-3	17*	-9	3	5
C[C@@H]1CN([C@H](C)CO)C(=O)c2cc(NC(=O)Cc3ccccc3)ccc2O[C@@H](C)CCCCO[C@@H]1CN(C)C(=O)CCC(F)(F)F	x	x	x	x	x	5
COc1ccc(NC(=O)Nc2ccc3c(c2)C(=O)N([C@@H](C)CO)C[C@H](C)[C@H](CN(C)Cc2ccc(Cl)c(Cl)c2)OCCCC[C@@H](C)O3)cc1	x	x	x	x	x	6
CN(c1cccc(NC(=O)c2ccc(N(C)S(=O)(=O)c3ccccc3)cc2)c1)S(C)(=O)=O	-10	-14	-8	-22	-4	x
O=C(/C=C/c1ccc(Cl)c(Cl)c1)Nc1cccnc1	-6	-6	8	9	3	42*
C/C=C/c1ccc2c(c1)O[C@@H](CN(C)C(=O)Nc1ccc(C(F)(F)F)cc1)[C@H](C)CN([C@H](C)CO)S2(=O)=O	x	x	x	x	x	5
C[C@@H]1CN([C@@H](C)CO)S(=O)(=O)c2ccc(-c3cccnc3)cc2O[C@@H]1CN(C)C(=O)CC1CC1	x	x	x	x	x	-10
C[C@H]1CCCCO[C@H](CN(C)Cc2ccc(Cl)c(Cl)c2)[C@@H](C)CN([C@@H](C)CO)C(=O)c2cc(NC(=O)CCC(F)(F)F)ccc2O1	x	x	x	x	x	-3
NC(=O)c1ccc(OCc2ccccc2)nc1	-1	-5	-1	3	4	60*
CCOC(=O)c1ccc2nc3c(cc2c1)CCS3	-2	16	-4	x	2	50*
Fc1ccc(-c2n[nH]c(=S)c3ccccc23)cc1	7	7	1	52*	-2	-2
CC(C)NC(=O)N[C@@H]1CC[C@H](CC(=O)NCc2ccc(Oc3ccccc3)cc2)O[C@@H]1CO	x	x	x	x	x	-2
COc1cc(C)ccc1OCc1cc(C(=O)N2CCC(c3ccc(F)cc3)C2)no1 (centres undefined)	6	24	-3	-5	7	82*
O=C(Nc1ccccc1F)NC1CC1	-10	3	-1	14	-2	u
Cc1c(C(=O)Nc2nccs2)oc2ccc(F)cc12	-3	17	1	-8	1	-12
CCCNC(=O)N(C)C[C@H]1Oc2ncc(C3=CCCC3)cc2C(=O)N([C@H](C)CO)C[C@H]1C	x	x	x	x	x	0
COC(CNC(=O)C1CCCN(S(=O)(=O)c2ccc3c(c2)oc(=O)n3C)C1)OC (centres undefined)	-5	0	1	9	0	1
Cc1cc(Cl)ccc1OCCCC(=O)OCC(=O)Nc1cccc(S(N)(=O)=O)c1	-9	-11	10*	-1	-3	0
C[C@@H]1CN([C@@H](C)CO)C(=O)c2cccc(NC(=O)C3CC3)c2O[C@@H]1CN(C)Cc1ccc(C(F)(F)F)cc1	x	x	x	x	x	-9
SMILES	NadD block	SKN-1 inh	NR3A LBD binder	Vif inh	SMARCA2 act	esBAF inh
O=C(O)C[C@H]1C[C@H]2c3cc(NC(=O)NC4CCCC4)ccc3O[C@H]2[C@H](CO)O1	x	x	x	x	x	2
O=C1C2C(C(=O)N1Cc1cccnc1)C1C=CC2C12CC2 (centres undefined)	-4	41*	1	18	-3	7
C/C(=N/NC(=O)c1ccc(O)cc1)c1cccc([N+](=O)[O-])c1	2	0	209*	x	7	x
CCCSc1nc(C)c2cc(C)cc(C)c2n1	0	8	1	-14	-3	x
COc1ccccc1Oc1ncnc2c1cnn2-c1ccccc1	-11	9	1	6	3	73*
Cc1ccc(C)c(NC(=O)Cn2cnc3c(oc4ccccc43)c2=O)c1	2	2	-2	2	-2	2
C[C@H]1CN([C@@H](C)CO)C(=O)c2cccc(NC(=O)Nc3ccccc3)c2O[C@H]1CN(C)S(C)(=O)=O	x	x	x	x	x	-1
O=C(/C=C/c1cccc(Cl)c1)Nc1ccncc1	-5	23	4	-4	-2	39
C/C(=N\NC(=O)c1nnn(-c2nonc2N)c1CN1CCc2ccccc21)c1ccccc1O	42*	0	1	-20	-5	-22
Nc1nnn(CC(=O)N/N=C/c2cccc(Cl)c2)n1	-10	15	1	61*	-5	x
O=C(CSc1ccc(-c2cccc([N+](=O)[O-])c2)nn1)N1CCCC1	-3	-1	0	-5	-2	x
COc1cccc(CN(C)C[C@@H]2OCc3cnnn3CCCC(=O)N([C@@H](C)CO)C[C@@H]2C)c1	x	x	x	x	x	-4
COc1ccc(O)c(C(=O)CC(=O)c2cccnc2)c1	3	-6	0	-4	13*	20
CN(C)c1ccc(NC(=S)NC23CC4CC(CC(C4)C2)C3)cc1	-4	28	2	-4	3	67*
O=C(/C=C/c1ccco1)Nc1ccc(Oc2ccc(Cl)cc2)cc1	8	9	2	63*	-2	-5
C[C@@H]1NC(=O)/C(=C\c2ccccc2Br)NC1=O	-7	-3	-2	-5	-1	-4
O=C(N[C@@H]1CC[C@H](CCNC(=O)C2CCC2)O[C@@H]1CO)c1ccncc1	x	x	x	x	x	1
COCCN(CCOC)C(=O)c1sc2nc(-c3ccccc3)cn2c1C	3	18	-1	4	2	9
COC(=O)c1ccsc1NC(=O)CCc1ccccc1	0	-5	2	-2	2	48*
O=C(NCc1ccc(F)cc1)[C@@H]1[C@@H](CO)[C@@H]2Cn3c(cccc3=O)[C@H]1N2	x	x	x	x	x	0
CC1Oc2cc3oc4c(O)c(O)ccc4c(=O)c3c(O)c2C1(C)C (centres undefined)	9	5	20*	3	x	13
CCC(=O)Nc1ccc2c(c1)C(=O)N(C)[C@H]1CC[C@@H](CC(=O)Nc3cccc(OC)c3)O[C@@H]1CO2	x	x	x	x	x	1
CCc1cc(=S)n2c([nH]c3ccccc32)c1C#N	13	13	7	3	x	x
O=C(OC(C(=O)Nc1cccc(C(F)(F)F)c1)c1ccccc1)C1CCCCC1 (centres undefined)	-8	-4	14*	9	2	x

Bioassay records from PubChem BioAssay.
